Compound activity from PubChem BioAssay.
BoNT F protease: BoNT F light chain protease inhibition | Multiplex microsphere protease cleavage assay, flow cytometry | inhibition, % at 10 µM | 0.22% of 360,000 active | AID 588497; in the data active = inhibition above about 35%, passing the limit was not always enough; inconclusive = no clear call, values can overlap the other calls; note: plate controls were buffer without enzyme for full effect and enzyme alone for no effect
Vc quorum ag: induces V. cholerae light production without autoinducers; V. cholerae BH1578 lux reporter, luminescence, 6 h; activation, % at 18.7 µM; 0.16% of 350,000 active; in the data active = activation mostly above about 9.7%, no sharp cut-off; inconclusive = no clear call, values can overlap the other calls; inactive = mostly below about 3.7%
Autofluor counter: counter-screen for toxin protease inhibitors: compound fluorescence; compound autofluorescence counterscreen, microsphere flow cytometry; stronger effect = higher value; fluorescence intensity (no concentration beside the values); 3.1% of 360,000 active; AID 624483; in the data active = fluorescence intensity above about 16000; inconclusive = no clear call, values can overlap the other calls
Anthrax LF inh2: blocks Bacillus anthracis lethal factor protease; P15917; multiplex microsphere protease cleavage assay, LF; inhibition, % at 10 µM; 0.12% of 360,000 active; AID 588501; note: plate controls were buffer without enzyme for full effect and enzyme alone for no effect
Target sequence (P15917 whole entry, looked up): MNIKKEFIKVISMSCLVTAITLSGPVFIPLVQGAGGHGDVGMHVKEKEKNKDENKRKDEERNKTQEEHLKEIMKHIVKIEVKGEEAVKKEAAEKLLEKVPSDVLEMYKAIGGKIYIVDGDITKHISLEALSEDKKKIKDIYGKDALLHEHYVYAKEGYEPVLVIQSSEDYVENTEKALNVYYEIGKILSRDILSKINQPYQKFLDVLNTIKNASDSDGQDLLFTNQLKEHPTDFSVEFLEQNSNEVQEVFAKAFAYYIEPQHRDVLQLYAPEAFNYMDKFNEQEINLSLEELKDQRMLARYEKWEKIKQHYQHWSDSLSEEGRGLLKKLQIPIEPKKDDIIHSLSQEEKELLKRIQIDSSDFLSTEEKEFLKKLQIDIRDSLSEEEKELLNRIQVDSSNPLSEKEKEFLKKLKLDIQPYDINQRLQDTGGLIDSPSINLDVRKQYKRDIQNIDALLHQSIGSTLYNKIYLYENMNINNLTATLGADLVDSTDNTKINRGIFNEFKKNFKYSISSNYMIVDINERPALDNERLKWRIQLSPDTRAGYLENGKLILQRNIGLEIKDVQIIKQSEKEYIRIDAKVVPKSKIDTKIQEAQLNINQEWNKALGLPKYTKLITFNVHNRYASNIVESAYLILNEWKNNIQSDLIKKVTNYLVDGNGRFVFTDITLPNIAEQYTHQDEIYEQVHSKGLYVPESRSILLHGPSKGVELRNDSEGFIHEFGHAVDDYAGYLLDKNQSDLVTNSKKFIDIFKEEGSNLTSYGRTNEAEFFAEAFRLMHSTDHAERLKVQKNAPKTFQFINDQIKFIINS
BoNT A protease: BoNT A light chain protease inhibition | multiplex microsphere protease substrate cleavage, flow cytometry | inhibition, % at 10 µM | 0.17% of 360,000 active | AID 588499; note: plate controls were buffer without enzyme for full effect and enzyme alone for no effect
* = called active by the depositor; i = inactive; ? = inconclusive; . = not tested or not shown. An excerpt weighted towards active compounds, which were near 3.5% of everything screened. Cut-off read from the data, not from the text of the source, unless noted: active = inhibition above about 30%; inconclusive = no clear call, values can overlap the other calls; inactive = below that.

SMILES | BoNT F protease | Vc quorum ag | Autofluor counter | Anthrax LF inh2 | BoNT A protease
CCN1C(=O)/C(=C2\SC(=S)N(c3c(C)n(C)n(-c4ccccc4)c3=O)C2=O)c2ccccc21 | 8 | i | 20899* | -12 | ?
CC(=O)Nc1sc2c(c1C#N)CCC(C)C2 (stereo unspecified) | -2 | -1 | 4639 | -4 | 0
N#CCCn1cc(C(=O)CN2C(=O)C(=O)N(C3CCCC3)C2=O)c2ccccc21 | 7 | 5 | 5819 | 3 | 2
CCN(CC(=O)NCc1ccc(Cl)cc1)C(=O)/C=C/c1ccc(Cl)c([N+](=O)[O-])c1 | -7 | i | 5372 | -2 | -4
CCC(Oc1ccccc1C)C(=O)N1CCCN(C)CC1 (stereo unspecified) | 3 | 2 | 5766 | 1 | -1
CC(Sc1nnc2ccccn12)C(=O)Nc1ccc2c(c1)OCO2 (stereo unspecified) | 0 | i | 3216 | 3 | 0
CCCCOCCCNC(=O)C[C@@H]1C[C@@]2(C(=O)OC)CCCCC=C2N(Cc2ccccc2)C1=O | -7 | . | 6920 | -2 | -1
Cn1c(CO)cnc1SCc1c(Cl)cccc1Cl | -1 | i | 22193* | -1 | ?
Cc1cc(N(CN2CCCC2=O)C(=O)c2ccc(OC(C)C)cc2)no1 | -24 | i | 4922 | -6 | -6
COc1ccccc1NC(=O)c1ccccc1NC(=O)c1cccs1 | -18 | -1 | 3964 | -4 | -1
CN(CC(=O)Nc1ccccc1C(=O)NC1CC1)Cc1ccc(N(C)C)cc1 | 0 | i | 3799 | -1 | 0
COc1ccc(-c2csc(N(CC3CCCO3)C(=O)c3cccs3)n2)cc1 (stereo unspecified) | -4 | -2 | 22735* | -2 | ?
O=S(=O)(Nc1cccnc1Cl)c1ccc2c(c1)OCCO2 | -3 | 8 | 16615* | -2 | ?
CS(=O)(=O)N(Cc1ccc(Cl)cc1)c1ccc(C(=O)NCCC2=CCCCC2)cc1 | -16 | i | 11686 | -5 | -1
CC(Oc1cccc(Cl)c1)C(=O)Nc1ccc(S(=O)(=O)N(C)C2CCN(C)CC2)cc1 (stereo unspecified) | . | -1 | . | . | .
CCOC(=O)c1c(NC(=O)CN2C(=O)C(=O)N(C(C)C)C2=O)sc(C)c1CC | ? | i | ? | -3 | 2
COC(=O)CCCC(=O)N1CCC(CCC(=O)NCc2ccc(F)cc2)CC1 | 22 | -2 | 3803 | -4 | 3
C/C(=N\Nc1ccc2nncn2n1)c1cccs1 | 1 | 12 | 5358 | -5 | 0
CC(C)(C)N(Cc1ccccc1)C(=O)CSc1nnc(CNc2ccc(F)cc2)o1 | 13 | 0 | 17024* | -10 | 10
CCCCN(C=O)c1c(CC)nc2ccc(C(=O)NCCCN3CCCC3=O)cn12 | 4 | i | 3345 | -4 | 0
N#CC1=C(N)C(C#N)(C#N)C(c2cccnc2)C2CC(c3ccccc3)CC=C12 (stereo unspecified) | 11 | 25* | 2288 | 0 | 1
Cc1ccc(OCCN2C(=O)c3ccccc3C2=O)cc1 | 0 | -1 | 22823* | -1 | 2
N/C(=N\OC(=O)c1cccc2ccccc12)c1cccc([N+](=O)[O-])c1 | 0 | 0 | 16600* | -1 | -1
O=C1/C(=C\c2cccs2)N=C(c2cccs2)N1Nc1ccccc1 | 40* | i | 5432 | 50* | 68*
CN(Cc1ccccc1)Cc1nc2c(c(=O)n(C)c(=O)n2C)n1Cc1ccc(F)cc1 | 0 | -12 | 23112* | -2 | 0
SMILES | BoNT F protease | Vc quorum ag | Autofluor counter | Anthrax LF inh2 | BoNT A protease
NC(=O)c1ccc(-c2ncc(-c3ccccc3)o2)cc1 | 6 | -1 | 18854* | -2 | 6
CCOC(=O)c1c(C)c(C(=O)NCc2ccco2)c(C)n1CC | 2 | i | 2155 | -2 | 1
Cc1ccc(-c2ccc(CCC(=O)O)n2-c2ccc(O)cc2)cc1 | -1 | -25 | 10421 | -1 | 2
CCc1ccc2nc3c(c(C(=O)O)c2c1)CCC3 | 3 | i | 22313* | -2 | 2
C=CCOc1ccc(NC(=O)C(=O)NCCCn2ccnc2)cc1 | 7 | 1 | 19499* | -1 | 4
CC(C)(C)NS(=O)(=O)c1ccc(NS(C)(=O)=O)cc1 | -3 | 0 | 16636* | -1 | ?
O=C(Nc1ccccc1)NC1CCCc2ccccc21 (stereo unspecified) | 1 | 0 | 2281 | 0 | 1
COc1cc(C)c(COc2ncnc3ccccc23)cc1OC | 10 | i | 5500 | 0 | 1
COc1ccc(O)c(CN2CCN(C/C=C/c3ccccc3)CC2)c1 | -3 | 0 | 24344* | -1 | -1
O=C(CCN1C(=O)c2ccccc2C1=O)NCCC1=CCCCC1 | 8 | -1 | 20662* | -16 | 8
Cc1oc(-c2ccccc2F)nc1CN1CCC(C(=O)NC2CC2)CC1 | 4 | -12 | 20198* | -2 | 1
C/C(Nc1ccc(Cl)c(Cl)c1)=C1/CCOC1=O | -16 | i | 3232 | 4 | 1
COc1ccc(Cc2nnc(SCC(=O)N3CCCCC3)o2)cc1 | -5 | 0 | 2455 | 0 | 0
COc1cccc(-c2cc(C(=O)NCCN3CCOCC3)no2)c1 | -5 | 0 | 17375* | 0 | -3
O=C(c1ccc(Cl)s1)N1CCCC1 | -5 | 0 | 24368* | -1 | -4
Cc1ccc(/C=C(\NC(=O)c2ccccc2)C(=O)NC(Cc2ccccc2)C(=O)O)cc1 (stereo unspecified) | 4 | i | 1921 | 0 | 0
O=C(c1cc(-c2ccc3c(c2)OCO3)on1)N1CCN(c2ccccc2)CC1 | 3 | -1 | 18888* | -6 | 6
Cc1ccc(/C=C2/SC(=S)N(c3ccc(S(=O)(=O)Nc4nccs4)cc3)C2=O)cc1 | ? | -4 | 2972 | 4 | 4
COCCNC(=O)COC(=O)/C=C/c1cnc2ccccc2n1 | 9 | -1 | 17342* | -9 | 8
COc1ccc2c(c1)[nH]c1c(N3CCN(Cc4ccc5c(c4)OCO5)CC3)ncnc12 | -3 | -1 | 23865* | -2 | -1
CSc1ccccc1NC(=O)c1c(C)noc1C | -6 | 0 | 22017* | -1 | -5
CS(=O)(=O)N(CC(=O)Nc1cc(Cl)ccc1Cl)c1ccccc1 | -4 | 0 | 24006* | -2 | -2
O=C(Nc1cccc(Cl)c1)c1cnn2cccnc12 | 2 | 2 | 23465* | -3 | ?
O=C(NCCCN1CCOCC1)c1c(F)cccc1F | -4 | i | 21499* | -1 | ?
CCOC(=O)NC1(NC(C)C)Oc2ccccc2O1 | -45 | i | 5640 | -6 | -3
SMILES | BoNT F protease | Vc quorum ag | Autofluor counter | Anthrax LF inh2 | BoNT A protease
C=CCOc1ccccc1/C=C/C(=O)O | 1 | i | 22958* | -3 | -2
Cc1ccc(-n2c(C)cc(/C=N/NC(=O)c3ccncc3)c2C)c(C)c1 | -1 | 0 | 22871* | -4 | 0
COc1ccccc1C(=O)NCC(=O)N/N=C/c1cn[nH]c1-c1ccccc1 | 1 | i | 2216 | -2 | 0
COc1cccc(NC(=O)Nc2cc(Cl)ccc2C)c1 | -7 | i | 2029 | -2 | 0
O=C(CCSc1nnc2ccccn12)Nc1ccc(F)cc1 | 2 | i | 23399* | 1 | 0
Cc1nn(-c2cccc(C(F)(F)F)c2)c(=O)c2ccccc12 | -14 | 1 | 3247 | -4 | 3
